The supplement of paper PMC12350171
Counter-ions that a name gives are not always drawn. Values without a mark were called inactive.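 Rule for the calls: active = AUC significantly below DMSO controls by Student t-fit with adjusted P under 0.01; inactive = not significantly reduced.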

Tested on: Haemophilus parainfluenzae
Assay: growth AUC normalised to DMSO control (fraction of control); higher = less growth inhibition, active = hit call of the paper
Conditions: 20 µM
Method in brief: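 Pathogens passaged twice anaerobically were inoculated at a starting OD578 of 0.01 into pre-reduced mGAM plates with drug at 20 μM and 1% DMSO, sealed with breathable membranes. Haemophilus parainfluenzae medium was supplemented with hemin and NAD. OD578 was read hourly for 24 h, with three biological replicates. Growth-curve AUC was computed by the trapezoidal rule up to the exponential-to-stationary transition and normalised to DMSO controls on the same plate.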

Structure (SMILES) | growth AUC normalised to DMSO control
Cc1cc2c(s1)Nc1ccccc1N=C2N1CCN(C)CC1 [Olanzapine] | 1.02
CCCCCCCCNC(C)C(O)c1ccc(SC(C)C)cc1 (stereo not drawn) [Suloctidil] | 0.986
O=C1CCc2cc(OCCCCc3nnnn3C3CCCCC3)ccc2N1 [Cilostazol] | 1.26
CNCC[C@@H](Oc1ccccc1C)c1ccccc1 [Tomoxetine hydrochloride] | 1.02
COc1ccc2c(c1)N(C[C@H](C)CN(C)C)c1ccccc1S2 [Methotrimeprazine maleate salt] | 1.04
Nc1nc2n[nH]nc2c(=O)[nH]1 [Azaguanine-8] | 0.992
CC[N+](CC)(CC)CCC(O)(c1ccccc1)C1CCCCC1 (stereo not drawn) [Tridihexethyl chloride] | 1.05
C[C@H](CS)C(=O)N1CCC[C@H]1C(=O)O [Captopril] | 1.05
CCCNC(C)C(=O)Nc1ccccc1C (stereo not drawn) [Prilocaine hydrochloride] | 1.01
O=C(OCCOCCO)c1ccccc1Nc1cccc(C(F)(F)F)c1 [Etofenamate] | 0.992
Clc1cc(Cl)c(OCC#CI)cc1Cl [Haloprogin] | 0.992
O=C(CCCN1CCC(O)(c2ccc(Cl)cc2)CC1)c1ccc(F)cc1 [Haloperidol] | 0.951
CC(N/C(=N\C#N)Nc1ccncc1)C(C)(C)C (stereo not drawn) [Pinacidil monohydrate] | 1
CN1CCN(CC(=O)N2c3ccccc3C(=O)Nc3cccnc32)CC1 [Pirenzepine dihydrochloride] | 1.01
N=C(N)NCCN1CCCCCCC1 [Guanethidine sulfate] | 1.03
NCCc1cc[nH]n1 [Betazole hydrochloride] | 1
Cc1ccc(C(=O)c2ccc(CC(=O)O)n2C)cc1 [Tolmetin sodium salt dihydrate] | 1.07

Structure (SMILES) | growth AUC normalised to DMSO control
NNC(=O)c1ccncc1 [Isoniazid] | 1.09
CC(C)(C)NC[C@H](O)COc1cccc2c1CCCC2=O [(-) Levobunolol hydrochloride] | 0.989
CCC1=C(C)CN(C(=O)NCCc2ccc(S(=O)(=O)NC(=O)N[C@H]3CC[C@H](C)CC3)cc2)C1=O [Glimepiride] | 1.02
CCc1ccc(CCOc2ccc(CC3SC(=O)NC3=O)cc2)nc1 (stereo not drawn) [Pioglitazone] | 0.955
CCCc1nn(C)c2c(=O)[nH]c(-c3cc(S(=O)(=O)N4CCN(C)CC4)ccc3OCC)nc12 [Sildenafil] | 1.1
CC(C)(C)C(=O)OCOC(=O)[C@@H]1N2C(=O)[C@@H](/N=C/N3CCCCCC3)[C@H]2SC1(C)C [Pivmecillinam hydrochloride] | 0.825
CN(C)CCCOc1nn(Cc2ccccc2)c2ccccc12 [Benzydamine hydrochloride] | 0.964
c1ccc(CNc2ncnc3nc[nH]c23)cc1 [Aminopurine, 6-benzyl] | 1
CC(C)NC[C@H](O)COc1cccc2ccccc12 [(S)-(-)-Propranolol hydrochloride] | 1.03
C#Cc1cccc(Nc2ncnc3cc(OCCOC)c(OCCOC)cc23)c1 [Erlotinib] | 1.04
NC[C@@H]1O[C@H](O[C@H]2[C@@H](O)[C@H](O[C@@H]3[C@@H](O)[C@H](N)C[C@H](N)[C@H]3O[C@H]3O[C@H](CO)[C@@H](O)[C@H](O)[C@H]3N)O[C@@H]2CO)[C@H](N)[C@@H](O)[C@@H]1O [Paromomycin sulfate] | 0.88
CCn1cc(C(=O)O)c(=O)c2cc(F)c(N3CCNCC3)nc21 [Enoxacin] | 0.0701 (active)
CCN(CC)CCNC(=O)c1cc(Cl)c(N)cc1OC [Metoclopramide monohydrochloride] | 0.991
C=C(CC)C(=O)c1ccc(OCC(=O)O)c(Cl)c1Cl [Ethacrynic acid] | 1.02
CC(C)(C)NCC(O)c1ccc(O)c(CO)c1 (stereo not drawn) [Salbutamol] | 0.895
O=C(CCCCC(=O)Nc1c(I)cc(I)c(C(=O)O)c1I)Nc1c(I)cc(I)c(C(=O)O)c1I [Iodipamide] | 1.01
